# PubChem BioAssay AID1347426 (Functional Genomics Laboratory (NCATS/FGL), 2020)
# The whole screen tested about 31,000 sequences, of which about 1,400 (4.5%) were called active. The sample as a whole holds a higher share of actives than the screen did. A number with no mark means an inactive call.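 The calls were made as follows: active = median seed-adjusted z-score above 1 or below -1; inactive = the rest.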
# Experiment: Novel Modifiers of Survival Motor Neuron (SMN) Protein: Gene Identification via Genome-wide siRNA Screen
# Settings: HEK293T SMN2-luciferase reporter, siRNA knockdown, 72 h; actives lie on both sides
# From the text: Spinal muscular atrophy (SMA) is the most common neuromuscular autosomal recessive disorder and one of the leading genetic causes of infant death. SMA results from mutations inducing loss of function or deletion in the survival of motor neuron-1 gene (SMN1), leading to deficiency of the survival motor neuron (SMN) protein. Although a second nearly identical gene, SMN2, is retained in humans, its expression primarily produces an aberrantly spliced isoform that is largely unstable and quickly degraded. We performed a genome-wide RNAi screen using a cell-based reporter assay to identify genes and pathways that modulate SMN protein stability. The screen identified over 200 genes that led to the greatest increase or decrease in luciferase expression.
# Using HEK293T cells stably expressing a luciferase reporter that combines the promoter and splicing based cassettes in tandem with the major portion of the native SMN2 cDNA with luciferase, we performed a genome-wide RNAi screen to identify modulators of SMN protein levels. Luciferase is expressed when full-length SMN protein is generated with luminescence signal proportional to SMN protein levels. Our luciferase-based reporter assay was used to screen Ambion Silencer Select Human Druggable Genome siRNA library (10418 genes, 3 unique siRNAs per gene) using lipid-based reverse transfection.
# Briefly, 1 pmol of each siRNA was spotted to a well of a 384-well plate (Corning, Corning, NY) and 20 microL of serum-free DMEM containing […] of Lipofectamine RNAiMax (Life Technologies, Carlsbad, CA) was then added to each well. Transfected cells were maintained at 37 degrees C in 5% CO2 for 72 hours, 20 microL of ONE-Glo Reagent (Promega) was added to wells for luciferase quantification. Raw luminescence reads were normalized to Ambion(R) Silencer(R) Negative Control #2 siRNA, then log10 transformed. A robust statistical measure of median absolute deviation (MAD) to standardize siRNA activities from each screen. Common Seed Analysis was used to help prioritize clean hits as opposed to those appearing to arise from seed based off-target effects. Candidate modulators were defined as the genes having a MAD score greater than 1.0 or less than -1.0.
row,Sequence,median seed-adjusted z-score
1,GCCCAACAAGUGCAUGUUUTT against GLIS1,0.838
2,ACUUAGUCAUCAUCAAGUATT against GK,-0.474
3,GCACUGUCUACAUCCCUGATT against RHCG,0.375
4,GCACAGAGGAACGAACUAATT against PSMC5,-1.06 (active)
5,GGAGGAUCUUGUACCCAGATT against PNKP,-0.0563
6,CUAUUUCCCUGCCUUCGAATT against GSTA3,0.334
7,CCUGCGUCUCUACAACUAUTT against AURKB,0.0901
8,CAACGAGAAUGACUGCUGATT against PTPDC1,-0.191
9,GUGUCUCAGGGAUAGGUAATT against MICAL2,-0.0224
10,CCCUCGACAGAGUCAGUUUTT against NPC1,-0.195
11,CAGCGGAUGUGUUCAGUCUTT against PKMYT1,0.65
12,GGACCGAAGUCAAUGGUUUTT against SMC2,-0.052
13,GAGUCAUUAUUGACAACAATT against APH1B,-0.135
14,CAAGCAUAUUAAUGAGGUUTT against DYRK1A,-1.3 (active)
15,AAUUGAGGAAUACAAAAGATT against PAX3,0.0223
16,GGACGUGGACCAUUACUGUTT against LITAF,0.0771
17,CAGGCAAACCGCUACAUCATT against EN1,0.761
18,CCAUCGCAGAGGGAGAUAATT against USP43,0
19,CCUCAUGCCUUAAUGAUCATT against ZNF561,-0.00904
20,GGACCACGAUGAUCAUUGATT against CRMP1,-0.354
21,GGAGUUGAAGGCCUACAAATT against APOE,0.0321
22,CCGACACGCUCUACAAUAATT against BRUNOL6,-0.542

row,Sequence,median seed-adjusted z-score
1,CACCUACGAUAGCUACUAUTT against NKTR,-1.1 (active)
2,CCUUCUACAACACCAAGAATT against AGPAT2,0.38
3,CAACUAAUUUCUAAUCGUUTT against ADAD1,-0.0795
4,GAAGGGUUAUCGUCGGGAATT against SLC6A6,0.0448
5,CCAUGUGAUUAUGUACUCATT against ELOVL4,0.166
6,GCAGUUCGGCAGUAUCUGUTT against PSMD6,-1.03 (active)
7,GCUGGGCCGAGUACCUUAATT against PDX1,0
8,GGACUCUCAUGAGUGCUGATT against ACP2,-0.00569
9,GCCCUUACAGGGUAUCAAATT against DDX46,-1.24 (active)
10,AGAGCAAGCGGAAAAGGGATT against HAND1,0.161
11,CGAGGAGCUGAAUUCCCAATT against SLC9A3R1,-0.418
12,CCUACUUCGGAGUCUAUGATT against SLC25A4,-0.379
13,GGUUUUAACUGGAACUGGATT against HIF1AN,-0.0315
14,GGAUGUCUCAUUACACCAUTT against TGFBR3,0.285
15,GGAUAUCCGCCUUCACAGATT against BAG4,0.111
16,GCUUAGGUCUUGCUCUCAATT against YWHAE,1.38 (active)
17,CAGUGGAUAUCAAGCUUAATT against OPA1,-0.182
18,GGCCUUCGUGUACAUCAAUTT against SUV39H1,-0.0775
19,CGAUUGCUUUUCUACCAACTT against SCP2,0.413
20,CGAUGAACGAGUACAUUGATT against GRIA2,-1.02 (active)
21,GAUGAUCGCUUCAACCUGATT against DDX6,1.12 (active)
22,CGGCUGUGGUGAACCAGUATT against INHBB,-0.522

row,Sequence,median seed-adjusted z-score
1,GAUCUAUUCUUAAUGCCGATT against TFB1M,0.172
2,CUGUUUGGUUUAUUCGAUUTT against ZW10,0.199
3,CCUGUAGAUUUGUCAACUATT against RANBP2,1.53 (active)
4,GCAUCAUCCAGAACACGGATT against ARHGEF18,0.586
5,CAUUCGCAUUCAGUCCAUATT against FRAP1,-1.02 (active)
6,CAGUAUCCAUGGUGAUCUATT against ZP2,0.0455
7,GGAACAUAGUCUUCAGGUATT against KIF20A,0.906
8,GGCUUUUAGAGUACGACAATT against ZFP30,0.211
9,GGAAUACCAUGAGCUGUUATT against OSBP,0.256
10,CGUGGGCUCUAUCUACUAUTT against PUF60,2.26 (active)
11,GCCGCAACAUGGAAGUACATT against MAPK8IP3,0.734
12,CAGUUACUCUGGGAGUAUATT against PRPF3,-0.289
13,CGUUAUUGCCUGUUUGGAATT against GUCY1A2,-0.186
14,GCCUCUAAGUCUCGAGGAATT against TRPM3,-0.633
15,GACUGUCGCUGGUUGGAGATT against ACPT,-0.114
16,CAGCAGUUAUGGACCAGUUTT against AMD1,-0.211
17,GAACUAAGCACUACUCUAATT against DRP2,-0.0555
18,CUUGGACACUGAAAACGCATT against ITGAM,-1.56 (active)
19,GGAAGUUCAUUACCAGAAUTT against PLCZ1,0
20,CAGGUCGACUGAUAGAUCATT against DDX42,-2.13 (active)
21,GGGAUAUUUUCUACGCUUUTT against DNAH5,-0.45
22,UCACAGACGAGGCAUUUAATT against FTCD,-0.27

row,Sequence,median seed-adjusted z-score
1,GCUUAUAUGGUGUACAUUUTT against ELOVL6,0.742
2,GUAUGCUCCCGAUCAAGUATT against APOBEC3A,0.467
3,CGUUCUAUCAACAAACUCATT against EIF2S1,-0.175
4,GGUGAUCACCAAGAUCAAATT against ADCY3,-0.294
5,GCUGUGGAUUGUCCAACAATT against NPY5R,0.213
6,GGAGGUAUCUAACAAGAUUTT against LPO,0.201
7,GAGAAACUAGAAUACAGAATT against ADPRH,-0.406
8,CCACUGAAUAUGUGCAGAATT against FBP2,0
9,CGGCAAGAGUGUCCAGUAUTT against RNF5,-0.0342
10,AGUAUGUGCUGAUCCGAGUTT against PHPT1,1.27 (active)
11,GAAGAAACCUUGACAAAAATT against KHDRBS3,0.0681
12,GGAAUUGUGGUGUUAGUAATT against POLN,-0.129
13,GAAUCCUCAAUGUGGAUGATT against HPCA,0.12
14,GUUACUUCCGAAUCCAUGATT against ZNF627,0.204
15,GCAUCGUUUCUAUGAACUUTT against KCNB2,1.22 (active)
16,GGAAACUCUGUUUACGUUATT against BTAF1,-1.19 (active)
17,CGACAGGGUAUCCAACUAATT against WASL,0.143
18,GUGUCCAACAGAUACGGAATT against DSCAM,-0.527
19,CAUCAAUGAGGUAUACUAUTT against DYRK1B,0.29
20,GUAAGGCAAAGACUCCCUATT against ZNF673,0.419
21,GAGAUUCAUCGGUUCAAUATT against WRNIP1,0.00972
22,GAAUUGGAGAGCACCAAUATT against POLR2B,-4.81 (active)

row,Sequence,median seed-adjusted z-score
1,CGUGCGGACAAUAAGCAAATT against MYO1C,0.566
2,CAGUUCCAGAUGAACCAUATT against DHDDS,0.0122
3,GGAUUGAGGUGGAGAUGGATT against MCM5,0.126
4,GCUCGGUCUGGUGAACUAATT against KLF3,0.628
5,CCUAUGACAUGUUUCCAGATT against MAP4K2,-0.439
6,GGUCCCAGCUUGAAGAGAATT against CSTB,1.08 (active)
7,GACUUGCCCUUACUGCAAATT against RNF175,0.127
8,GUGCCUAAGUCUUUAGUUUTT against IFI35,0.105
9,GGAUAAUGAUCGCGAGGAATT against ALS2,0
10,GAGCUAGCGAAUAACCUUATT against DDX42,-2.13 (active)
11,CAUGUGCAGUACAUCCAUATT against TIMP3,-1.05 (active)
12,GAAAUACCCUAUUACCAAATT against MED26,-1.86 (active)
13,GGAAAUAGGUCUAGUACUATT against PRPF4B,-2.29 (active)
14,GCUUUGAGAUUUUCGAGGATT against MYO1B,0.903
15,GUACUUACCUUGUGAGGCATT against VAV3,0
16,GCAUCGUGGUGUCAAGUCATT against ZBTB12,0.0993
17,GCAUCCGGAUUCUUGAUGATT against PGK2,-0.127
18,CGAGCCCAAGGAACAUGAATT against NKX2-3,-0.2
19,GGAAAUUGACUUUCUAAAATT against KRT84,-0.645
20,CAAGCCUGAUUUCCACCUATT against DTD1,-1.58 (active)
